A selection: hits, their analogues and other compounds. The true share with any hit is near 3.5%.
GPR151 activ = activates the human receptor GPR151; actives 1% (n = 650,000); AID 1508602; PathHunter beta-arrestin GPR151 cells, luminescence; Q8TDV0; activation, % at 11.2 µM; in the data active means activation above about 4.9%;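 further: 0% = median of compound wells and 100% = cells with positive control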
FBW7 activator = human FBW7 E3 ligase activation, primary screen; Q969H0; AlphaScreen FBW7–phospho-cyclin E peptide binding, activator screen; normalized activity (activation), % at 26.1 µM; actives 0.13% (n = 650,000); AID 1259310; in the data active means normalized activity above about 1.9%;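 further: purified mutant Fbw7 with reduced substrate affinity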
MITF inh = human MITF inhibition, primary screen. O75030. AlphaScreen MITF homodimerization, bead proximity signal. inhibition, % at 2.6 µM. actives 0.91% (n = 650,000); in the data active means inhibition above about 50%;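 further: 0% = vehicle wells with protein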
Target sequence (O75030 whole entry, looked up): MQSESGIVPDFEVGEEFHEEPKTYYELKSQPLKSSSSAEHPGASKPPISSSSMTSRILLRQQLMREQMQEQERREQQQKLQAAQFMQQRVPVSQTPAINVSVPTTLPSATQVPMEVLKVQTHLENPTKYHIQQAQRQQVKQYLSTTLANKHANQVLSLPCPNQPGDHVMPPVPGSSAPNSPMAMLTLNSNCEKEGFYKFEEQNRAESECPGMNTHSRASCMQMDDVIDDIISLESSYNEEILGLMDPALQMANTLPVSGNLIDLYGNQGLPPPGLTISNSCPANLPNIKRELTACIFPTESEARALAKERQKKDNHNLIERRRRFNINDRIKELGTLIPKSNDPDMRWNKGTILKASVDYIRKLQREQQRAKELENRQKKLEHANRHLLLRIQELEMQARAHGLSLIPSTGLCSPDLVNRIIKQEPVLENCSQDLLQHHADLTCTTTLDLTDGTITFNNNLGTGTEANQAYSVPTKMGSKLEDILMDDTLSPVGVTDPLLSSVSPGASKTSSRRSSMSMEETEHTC
TEAD-YAP block = TEAD-YAP interaction inhibition. HEK-TIYL cells, TEAD-Gal4/YAP UAS-luciferase luminescence. actives 1.4% (n = 640,000). inhibition, % at 9.12 µM; in the data active means inhibition above about 32%;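 further: 0% = median of test compound wells and 100% = reference inhibitor wells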
GPR151 confirm = confirmation of human GPR151 activators | GPR151 PathHunter beta-arrestin cells, luminescence, 90 min; % of EA-reagent control over plate median | shares compounds with GPR151 activ | activation, % at 11.2 µM | 6,700 tested, under 10 active;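 active means mean percent activation across replicates above the confirmation screen cutoff of 4.91%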
GPR119 counter = GPR119 activation, counter-screen for GPR151 activators | shares compounds with GPR151 activ | GPR119 PathHunter beta-arrestin cells, luminescence, 90 min; 0 = compound-well median, 100 = enzyme-acceptor control | activation, % at 11.2 µM | actives 0.3% (n = 6,700);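 active means mean percent activation in the counterscreen above 29.09%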;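 further: counterscreen on off-target GPR119 to flag nonselective hits from the GPR151 activator screen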
* = called active by the depositor; nt = no result given.

SMILES	GPR151 activ	FBW7 activator	MITF inh	TEAD-YAP block	GPR151 confirm	GPR119 counter
COC(=O)c1sccc1NC(=O)c1ccccc1C	0	0	-1	-16	nt	nt
COc1ccc(-c2noc(CCC(=O)Nc3ccc(C)c(C)c3)n2)cc1	5.2*	0	8	-2	2	7
CC(=NCCCn1cnc2c1c(=O)n(C)c(=O)n2C)N(C)C	6.4*	0	14	-2	0	1
Nc1nc(NCc2nc3ccccc3[nH]2)cc(-c2csc3ccccc23)n1	5.6*	0	-7	-12	0	-2
Cc1cccc(/C=N/NC(=O)c2ccc(F)cc2)n1	1	0	1	-30	nt	nt
CCN(CC)c1ccc(NC(C)=O)c(C)c1	0	0	5	-6	nt	nt
Cc1oc2c(c1C(=O)Nc1cccc(C(=O)O)c1)CCCC2	0	0	12	-34	nt	nt
Cc1sc(C)c(CN2CCOCC2)c1CN1CCOCC1	-1	0	-16	-7	nt	nt
COc1cc(NS(=O)(=O)c2ccc(NC(=O)c3ccc(C(C)=O)cc3)cc2)ncn1	5.7*	0	13	-7	0	-13
COC(=O)C1=C(N)OC2=C(C(=O)CC(c3ccccc3)C2)C1c1cccc([N+](=O)[O-])c1 (stereo not given)	-1	0	-7	2	nt	nt
CCOc1ccc2nc(SCCC#N)nc(C)c2c1	1	0	8	1	nt	nt
FC(F)(F)c1cccc(NC(=S)N2CCSC2c2ccc(Br)cc2)c1 (stereo not given)	6.4*	0	-12	-5	1	-2
O=C(NCc1ccccc1)c1cnc2cc(-c3cn[nH]c3)ccn12	6.2*	0	1	-10	0	12
O=C(Nc1ccc2c(c1)CN(C(=O)C1CCOC1)CC2)c1ccc(C(F)(F)F)cc1 (stereo not given)	1	0	6	10	nt	nt
CCOC(=O)CSc1nnc(-c2cccc(NC(=O)c3ccccc3Cl)c2)n1C	5.3*	0	6	0	1	1
CC(C)C(=O)NC(C)c1nnc2n1CCN(Cc1ccco1)CC2 (stereo not given)	12*	0	-24	-7	0	9
COC(=O)c1ccc(C)c(NC(=O)CN(c2ccc(F)cc2)S(C)(=O)=O)c1	7.1*	0	-12	2	-1	-5
COc1ccc(C(=O)Nc2ccc(C(=O)N/N=C/c3ccc(O)cc3O)cc2)cc1	8.6*	0	-3	-6	0	3
Nc1c(C(=O)Nc2ccccn2)sc2nc(-c3cccs3)cc(C(F)(F)F)c12	1	0	-9	1	nt	nt
COc1cc(C(=O)Oc2ccc([N+](=O)[O-])c3cccnc23)cc(OC)c1OC	1	0	15	6	nt	nt
O=C1CCC(C(=O)N2CCc3c([nH]c4ccccc34)C2c2c(F)cccc2Cl)=NN1 (stereo not given)	-1	0	-3	-14	nt	nt
Cc1ccc(NC(=O)N2CCCc3ccccc32)cc1	0	0	-4	-17	nt	nt
NC1=NN(c2ccccc2)C(=O)C1	0	0	0	6	nt	nt
O=C(NCc1ccccc1)c1ccc2nc(N3CCc4ccccc4C3)sc2c1	5.6*	0	-1	-63	0	-1
CN(C)CC(O)COC(c1ccccc1)c1ccccc1 (stereo not given)	7.7*	0	-4	7	0	-4
SMILES	GPR151 activ	FBW7 activator	MITF inh	TEAD-YAP block	GPR151 confirm	GPR119 counter
Cc1ccc(S(=O)(=O)C2(C(=O)NCCc3ccccc3)CC2)cc1	-1	1	9	6	nt	nt
Cc1ccc2c(c1)cc(CN(Cc1ccco1)S(=O)(=O)c1ccccc1)c1nnnn12	6.7*	0	-12	-11	0	5
c1ccc(-c2cn3nc(SCc4ccccn4)ccc3n2)cc1	0	0	-14	-43	nt	nt
O=C(Cn1cc(/C=N/N2C(=O)c3ccccc3C2=O)c2ccccc21)Nc1ccc(F)cc1	5.6*	0	3	9	0	7
CCOC(=O)CSc1nc2c(c(=O)n1Cc1ccccc1)C1(CCCC1)Cc1ccccc1-2	7.5*	1	21	-4	0	12
COc1cccc(C2C(C#N)=C(N)N(N3CCOCC3)C3=C2C(=O)CC(C)(C)C3)c1 (stereo not given)	1	0	-14	-3	nt	nt
COC(=O)C1=C(C)N(C)C(=O)NC1c1ccc(Br)cc1 (stereo not given)	5.2*	0	9	11	0	-4
COc1ccc2c(=O)cc(C(Cl)(Cl)Cl)oc2c1	-1	0	3	15	nt	nt
C=CCN1C(=O)S/C(=C\c2ccc(C)o2)C1=O	0	0	-22	0	nt	nt
O=C(CN(C(=O)c1ccc(Cl)cc1)N1C(=O)C2C3C=CC(C3)C2C1=O)c1cccs1 (stereo not given)	0	0	-7	-2	nt	nt
CCOc1ccc(C2C(C#N)=C(N)OC3=C2C(=O)CC(C)(C)C3)cc1 (stereo not given)	8.0*	0	-5	0	0	-10
CCN(CC)CCN(C)Cc1ccccc1C	5.0*	0	9	3	0	0
COC(=O)C1=C(C(=O)OC)[C@@H]2N(C)c3ccc(OC)cc3[C@@]23C[C@@H](C(=O)OC)N(C(=O)c2ccco2)C3=N1	6.1*	0	16	nt	0	-3
CCC1(c2ccc(F)cc2)NC(=O)N(Cc2ccccc2C#N)C1=O (stereo not given)	5.7*	0	-4	-3	1	12
Cc1nnc(CN(C)Cc2cn[nH]c2-c2ccc(C)c(C)c2)o1	6.7*	0	10	-18	0	6
CCN(CC)c1nc(Nc2nc3ccccc3n2C)nc(NC2CC2)n1	7.5*	0	17	6	0	1
Cn1c(Nc2nc3ncnc(NCCOc4ccccc4)c3[nH]2)nc2ccccc21	4.9*	0	20	6	-1	-10
COc1ccc(Nc2ncnc3c2cnn3-c2ccc(Cl)cc2)cc1Cl	11*	0	1	-3	-1	-8
COc1cccc(CNC(=O)CSc2nc3c(oc4ccccc43)c(=O)n2CCCOC(C)C)c1	6.5*	0	2	1	-1	-13
COc1ccc2nc3oc(C(=O)NC4CCN(Cc5ccccc5)CC4)cc3cc2c1	1	0	-17	5	nt	nt
c1ccc(CN2CCC(Nc3nc(Nc4ccc5ncccc5c4)nc4c3ncn4-c3ccsc3)CC2)cc1	5.5*	0	-5	2	0	-13
CCN=c1scc(C)n1/N=C/c1ccc2c(c1)OCCO2	-2	0	12	-28	nt	nt
CC(C)Oc1ccc(C(CC(=O)O)NC(=O)c2ccc([N+](=O)[O-])cc2)cc1 (stereo not given)	1	0	3	7	nt	nt
c1ccc(CN2CCC(Nc3cc(-c4ccc(N5CCOCC5)nc4)ncn3)CC2)cc1	1	0	2	-13	nt	nt
CCOC(=O)c1c(-c2ccco2)csc1NC(=O)CN1CCN(C)CC1	-1	0	16	-2	nt	nt
COc1ccc(-c2noc(NCc3cccc(Cl)c3)n2)cc1OC	4.9*	1	14	1	1	-7
